# Where “and” joins values, the source holds several entries; their conditions need not be identical. Identical values can stand only once. Records with an inconclusive call do not appear. Where a call stands in place of a potency, no number is given. A structure can be active in one record and inactive in another. Calls of active or inactive are those of the source. Calls come from the whole dose curve; as a rule, active = well fitted curve in the direction sought with a large enough effect; inconclusive = small, poorly fitted or top-dose-only effect, or another doubt; inactive = no such curve, though single readings can be large; an effect the other way counts as inactive or inconclusive.
# Columns and labels:
# [1] = NCATS anti-infectives library activity on HEK293 viability as a counter-qHTS vs the C. elegans viability qHTS (AID 1745854);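 note: HEK293 cells exposed to compounds for 24 hr before the viability read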
# In short: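 Compounds were acoustically plated (several concentrations, 1:5, final up to 41.7 uM), then 1500 HEK293 cells added per well and incubated 24 hr at 37C, 5% CO2. CellTiter-Glo was added and luminescence read after 10 min.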
# [2] = target: Glutathione peroxidase 1 (Homo sapiens) (UniProt P07203); experiment: Primary qHTS Assay for Inhibitors of Recombinant Selenoprotein Glutathione Peroxidase 1 (GPX1) (AID 1845191); note: nearly all actives have a fitted effect of over 65% in size
# In short: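 Recombinant GPX1 (10 nM final) was preincubated with compound for 30 min at room temperature, then reacted with 1 mM GSH, 0.5 mM CHP, 0.5 mM NADPH and 100 nM glutathione reductase; NADPH fluorescence (340/450 nm) was read at 0 and 15 min.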
# [3] = target: Phospholipid hydroperoxide glutathione peroxidase GPX4 (Homo sapiens) (UniProt P36969); experiment: Primary qHTS Assay for Inhibitors of Recombinant Selenoprotein Glutathione Peroxidase 4 (GPX4) (AID 1845192); note: nearly all actives have a fitted effect of over 65% in size
# In short: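 GR-coupled readout: 100 nM GR, 1 mM GSH, 0.5 mM NADPH; NADPH fluorescence (ex 340/em 450 nm) read at t=0 and after 15 min RT. GPX4 200 nM, preincubated 30 min with compound; substrate 0.5 mM CHP.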
# [4] = Primary qHTS for inhibitors of nuclear receptor binding SET domain protein 2 (NSD2) in an isogenic RCH-ACV NSD2 p.E1099K mutant (9B) (AID 1645876); note: nearly all actives have a fitted effect of over 70% in size; note: potency is the fitted concentration of half-maximal effect
# [5] = target: Metallo-beta-lactamase type 2 (Klebsiella pneumoniae) (UniProt C7C422); experiment: qHTS to identify inhibitors of the New Delhi Metallo-beta-lactamase (NDM): assay validation screen against the NCATS LOPAC Collection (AID 1794843);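 note: nitrocefin turnover by NDM-1 measured as 485 nm absorbance at plateau; series mostly up to about 38 µM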
# In short: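 NDM-1 at 2 nM final in 50 mM HEPES pH 7.0, 1 uM ZnSO4, 0.01% Tween20, preincubated with LOPAC compounds pinned in DMSO; 50 uM nitrocefin (stock) added. Hydrolysis read as absorbance at 485 nm in the plateau phase.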
# [6] = Primary qHTS for inhibitors of nuclear receptor binding SET domain protein 2 (NSD2) in an RCH-ACV wild type WT cells (2C) (AID 1645877); note: nearly all actives have a fitted effect of over 70% in size
# Chain of Phospholipid hydroperoxide glutathione peroxidase GPX4 (Homo sapiens) (P36969 whole entry, looked up): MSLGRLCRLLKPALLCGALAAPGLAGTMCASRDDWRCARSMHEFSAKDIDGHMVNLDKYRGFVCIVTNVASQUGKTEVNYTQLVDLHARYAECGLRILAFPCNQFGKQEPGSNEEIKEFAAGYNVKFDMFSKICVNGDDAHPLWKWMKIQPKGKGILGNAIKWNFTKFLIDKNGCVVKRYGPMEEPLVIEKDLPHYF
# Chain of Glutathione peroxidase 1 (Homo sapiens) (P07203 whole entry, looked up): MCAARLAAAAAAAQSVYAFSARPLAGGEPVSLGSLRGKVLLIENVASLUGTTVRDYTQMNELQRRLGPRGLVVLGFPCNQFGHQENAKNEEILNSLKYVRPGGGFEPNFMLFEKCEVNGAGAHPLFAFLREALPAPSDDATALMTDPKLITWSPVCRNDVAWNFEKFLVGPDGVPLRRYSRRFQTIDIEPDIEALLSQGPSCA
# Chain of Metallo-beta-lactamase type 2 (Klebsiella pneumoniae) (C7C422 whole entry, looked up): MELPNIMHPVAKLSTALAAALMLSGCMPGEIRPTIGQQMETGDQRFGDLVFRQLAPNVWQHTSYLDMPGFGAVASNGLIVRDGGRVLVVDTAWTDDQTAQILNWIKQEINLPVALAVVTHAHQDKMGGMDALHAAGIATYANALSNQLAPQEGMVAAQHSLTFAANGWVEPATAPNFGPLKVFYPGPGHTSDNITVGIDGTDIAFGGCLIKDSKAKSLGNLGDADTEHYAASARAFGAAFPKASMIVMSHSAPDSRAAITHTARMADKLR
smiles,measurement,setting,value
O=C(N[C@H](CO)[C@H](O)c1ccc([N+](=O)[O-])cc1)C(Cl)Cl,Potency,[1],inactive
same,Potency,[2],inactive
same,Potency,[3],inactive
CCC(=O)O[C@]1(C(=O)SCF)[C@H](C)C[C@H]2[C@@H]3C[C@H](F)C4=CC(=O)C=C[C@]4(C)[C@@]3(F)[C@@H](O)C[C@@]21C,Potency,[3],inactive
CC(C(=O)O)c1ccc2c(c1)CC(=O)c1ccccc1S2 (centres undefined),Potency,[4],inactive
same,Potency,[3],inactive
Nc1nc(N)c2nc(CNc3ccc(C(=O)NC(CCC(=O)O)C(=O)O)cc3)cnc2n1 (centres undefined),outcome,[5],inactive
same,Potency,[2],inactive
same,Potency,[3],inactive
NCCCC(O)(P(=O)(O)O)P(=O)(O)O,Potency,[2],inactive
same,Potency,[3],inactive
CCN1CCCC1CNC(=O)c1cc(S(N)(=O)=O)ccc1OC (centres undefined),outcome,[5],inactive
same,Potency,[3],inactive
CN1CCCC(n2nc(Cc3ccc(Cl)cc3)c3ccccc3c2=O)CC1 (centres undefined),Potency,[2],inactive
same,Potency,[3],inactive
CNC(=O)c1cc(Oc2ccc(NC(=O)Nc3ccc(Cl)c(C(F)(F)F)c3)cc2)ccn1,Potency,[4],9.34 µM (active) and 21.1 µM (active) and 5.15 µM (active)
same,Potency,[3],inactive
Cc1cc(NS(=O)(=O)c2ccc(N)cc2)no1,Potency,[2],inactive
same,Potency,[3],inactive
C#CCN[C@@H]1CCc2ccccc21,Potency,[4],inactive
same,Potency,[3],inactive
O=C(O)c1cn(C2CC2)c2cc(N3CCNCC3)c(F)cc2c1=O,Potency,[3],inactive
CC1=CC(=O)c2ccccc2C1=O,Potency,[4],31.6 µM (active) and inactive
same,Potency,[3],inactive
Cc1c(-c2ccc(O)cc2)n(Cc2ccc(OCCN3CCCCCC3)cc2)c2ccc(O)cc12,Potency,[3],inactive
O=C(NCC1CN(c2ccc(N3CCOCC3=O)cc2)C(=O)O1)c1ccc(Cl)s1 (centres undefined),Potency,[2],inactive
same,Potency,[3],inactive
C[C@@H](NCCCc1cccc(C(F)(F)F)c1)c1cccc2ccccc12,Potency,[4],13.3 µM (active) and 18.6 µM (active)
same,Potency,[3],inactive
COCCCOc1cc(C[C@@H](C[C@H](N)[C@@H](O)C[C@H](C(=O)NCC(C)(C)C(N)=O)C(C)C)C(C)C)ccc1OC,Potency,[6],inactive
same,Potency,[2],inactive
same,Potency,[3],inactive
CN1CCN(c2c(F)cc3c(=O)c(C(=O)O)cn4c3c2OCN4C)CC1,Potency,[2],inactive
same,Potency,[3],inactive
CC(C)(C)NC(=O)[C@H]1CC[C@H]2[C@@H]3CC[C@H]4NC(=O)C=C[C@]4(C)[C@H]3CC[C@]12C,Potency,[2],inactive
same,Potency,[3],inactive
Cc1ccnc2c1NC(=O)c1cccnc1N2C1CC1,Potency,[1],inactive
same,Potency,[3],inactive
COc1ccc2c(c1)c(CC(=O)OCC(=O)O)c(C)n2C(=O)c1ccc(Cl)cc1,Potency,[2],inactive
same,Potency,[3],inactive
Nc1nc(F)nc2c1ncn2[C@@H]1O[C@H](CO)[C@@H](O)[C@@H]1O,Potency,[4],2.09 µM (active) and 94.4 nM (active) and 1.29 µM (active)
same,Potency,[2],inactive
same,Potency,[3],inactive
CC1=C(C(=O)O)N2C(=O)[C@@H](NC(=O)C(N)c3ccccc3)[C@H]2SC1 (some centres undefined),outcome,[5],inactive
same,Potency,[2],inactive
same,Potency,[3],inactive
O=c1oc2c(O)c(O)cc3c(=O)oc4c(O)c(O)cc1c4c23,Potency,[6],inactive
same,Potency,[2],inactive
same,Potency,[3],inactive
NC(=O)c1cccnc1,Potency,[4],inactive
same,Potency,[2],inactive
same,Potency,[3],inactive
CC(=O)[C@H]1CC[C@H]2[C@@H]3CCC4=CC(=O)CC[C@]4(C)[C@H]3CC[C@]12C,Potency,[2],inactive
same,Potency,[3],inactive
NC(=O)N1c2ccccc2CC(=O)c2ccccc21,Potency,[3],inactive
CCCCCCNC(=O)n1cc(F)c(=O)[nH]c1=O,Potency,[4],8.41 µM (active) and 10.5 µM (active)
same,Potency,[3],inactive
NC(N)=NC(N)=NCCc1ccccc1,Potency,[2],inactive
same,Potency,[3],inactive
